Results on 22 compounds are retold here after PubChem BioAssay (Tox21).

The nature of test [1]: qHTS assay to test for compound auto fluorescence at 535 nm (green) in HEK293 cells (AID 720680). A general note: qHTS replaces the single test concentration by a dilution series.
The nature of test [2]: qHTS assay to test for compound auto fluorescence at 460 nm (blue) in HEK293 cell free culture (AID 720681). An outline of the steps: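 Test compounds were pinned into cell-free culture medium (DMEM with 10% FBS) and fluorescence was read directly at Ex/Em 405/460 nm. Signals were expressed as fluorescence equivalents of triamterene, with DMSO vehicle as control.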
Test [3] can be described thus: qHTS assay to test for compound auto fluorescence at 535 nm (green) in HEK293 cell free culture (AID 720682). An outline of the steps: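 Cell-free medium (DMEM, 10% FBS) receives compound or DMSO by pintool. Plate read directly at Ex 485/Em 535 nm. Signal converted to fluorescein equivalency.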
The nature of test [4]: qHTS assay to test for compound auto fluorescence at 590 nm (red) in HEK293 cell free culture (AID 720683). An outline of the steps: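 Tox21 10K library compounds were pinned into cell-free DMEM with 10% FBS and fluorescence was read at excitation 540 nm. Activity is expressed as Rose Bengal sodium equivalency.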
A short description of test [5]: qHTS assay to test for compound auto fluorescence at 590 nm (red) in HepG2 cell free culture (AID 720684). An outline of the steps:
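Ex 540 / Em 590 nm read of compound in cell-free MEM (10% FBS). Rose Bengal sodium reference.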

Test [6] can be described thus: qHTS assay to test for compound auto fluorescence at 460 nm (blue) in HepG2 cell free culture (AID 720685). An outline of the steps: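 Cell-free plates of MEM plus 10% FBS received 23 nL compound or DMSO vehicle; blue-channel (405/460 nm) intensity scored against triamterene as reference fluorophore.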
Test [7] is described as follows: qHTS assay to test for compound auto fluorescence at 535 nm (green) in HepG2 cell free culture (AID 720686).
The nature of test [8]: qHTS assay to test for compound auto fluorescence at 460 nm (blue) in HepG2 cells (AID 720687). An outline of the steps: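 Cells (2,000/well in MEM with 10% FBS) attached overnight at 37 C, then were exposed to compound or DMSO for 1 hr at 37 C, 5% CO2. Fluorescence read at Ex/Em 405/460 nm, expressed as triamterene-equivalent signal.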
Test [9] addresses Glucocorticoid receptor (Homo sapiens) (UniProt P04150). Description: qHTS assay to identify small molecule antagonists of the glucocorticoid receptor (GR) signaling pathway (AID 720692; active means well fitted inhibition curve with a large enough effect in the signal ratio in the repeat runs, not every such curve was filed as active; inconclusive means weak or mixed curves, or effect the other way; inactive means no such curve, though single readings can be large or run the other way; the % refers to the signal ratio; further: potency means the concentration at half of the fitted maximal effect). An outline of the steps:
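Antagonism was scored as loss of dexamethasone-driven (5 nM final) reporter signal in HeLa cells bearing a glucocorticoid response element–beta-lactamase construct, after 18 h compound exposure at 37 C and 2 h FRET substrate loading.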

Test [10] has the same target. As to the kind of experiment: qHTS assay to identify small molecule agonists of the glucocorticoid receptor (GR) signaling pathway (AID 720691; active means well fitted activation curve with a large enough effect in the signal ratio in the repeat runs, not every such curve was filed as active; inconclusive means weak or mixed curves, or effect the other way; inactive means no such curve, though single readings can be large or run the other way; the % refers to the signal ratio; further: potency means the concentration at half of the fitted maximal effect). The conditions noted are these: GR-bla HeLa, beta-lactamase reporter ratio, 18 h; activation: at 62.4 µM (top of the series). An outline of the steps: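 Steps: seed GR-bla HeLa cells, incubate 4 h at 37 C/5% CO2; pin-transfer DMSO-dissolved compounds; incubate 18 h at 37 C; add LiveBLAzer B/G FRET substrate; after 2 h at room temperature, measure fluorescence.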

The source made the active and inactive calls. Unless noted, the call rests on the fitted dose curve; in most records, active means well fitted curve in the direction sought with a large enough effect in the repeat runs; inconclusive means weak or mixed curves; inactive means flat fitted curve, though single readings scatter.

Glucocorticoid receptor (Homo sapiens), sequence (P04150 whole entry, looked up): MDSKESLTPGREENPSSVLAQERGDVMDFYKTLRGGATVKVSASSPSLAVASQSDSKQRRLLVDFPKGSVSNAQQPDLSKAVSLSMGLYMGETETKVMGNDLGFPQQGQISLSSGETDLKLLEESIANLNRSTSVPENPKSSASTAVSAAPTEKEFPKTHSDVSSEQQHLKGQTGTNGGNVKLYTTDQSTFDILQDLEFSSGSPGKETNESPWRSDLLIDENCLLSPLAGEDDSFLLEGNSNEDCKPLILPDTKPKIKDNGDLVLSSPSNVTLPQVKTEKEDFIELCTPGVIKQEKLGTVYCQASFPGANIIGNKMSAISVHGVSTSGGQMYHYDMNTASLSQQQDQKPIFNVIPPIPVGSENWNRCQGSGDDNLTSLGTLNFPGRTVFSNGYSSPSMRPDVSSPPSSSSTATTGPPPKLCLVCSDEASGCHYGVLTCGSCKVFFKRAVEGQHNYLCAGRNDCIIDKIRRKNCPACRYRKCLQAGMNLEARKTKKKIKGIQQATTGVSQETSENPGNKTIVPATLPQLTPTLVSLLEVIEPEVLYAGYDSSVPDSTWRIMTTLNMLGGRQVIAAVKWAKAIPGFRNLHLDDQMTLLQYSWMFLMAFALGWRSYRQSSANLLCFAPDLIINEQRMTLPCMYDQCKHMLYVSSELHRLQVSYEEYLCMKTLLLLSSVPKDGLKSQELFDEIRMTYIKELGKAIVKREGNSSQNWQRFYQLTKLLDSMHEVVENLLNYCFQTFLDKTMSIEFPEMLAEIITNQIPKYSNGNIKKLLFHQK

For `CCCCCCCCCCCCCCCCCCCCCCO`, the Potency entry in test [1], in test [2], in [3], in [4], in test [5] and in test [7] was “inactive” each time. For the same compound, the Potency result in test [9] was “inactive”. The compound was called inactive in test [6] and in test [8].
As for `O=C(O)COc1ccc(CCNS(=O)(=O)c2ccccc2)s1`, the Potency entry in test [1], in test [2], in test [3], in test [4], in test [5] and in test [7] was “inactive” each time. Besides, the Potency result in [9] was “inactive”. Moreover, the compound was classed as inactive in test [6] and in test [8].
Regarding `C=CCCCCCCCCC(=O)OC`, the Potency entry in test [1], in [2], in test [3], in [4], in [5] and in test [7] was “inactive” throughout. Moreover, the Potency result in test [10] and in test [9] was “inactive” in each case. In addition, in test [6], the result was inactive.
Take `C[C@@](Cc1ccc(O)c(O)c1)(NN)C(=O)O`: the Potency result in test [1], in [2], in [3], in test [4], in test [5] and in [7] was “inactive” in each case. Moreover, the Potency entry in [9] is “inactive”. Moreover, the result in [6] and in [8] was inactive.
`CCCCC/C=C\CCC(=O)N[C@H]1[C@H](Oc2c3cc4cc2Oc2ccc(cc2Cl)[C@@H](O[C@@H]2O[C@H](CO)[C@@H](O)[C@H](O)[C@H]2NC(C)=O)[C@@H]2NC(=O)[C@H](NC(=O)[C@@H]4NC(=O)[C@H]4NC(=O)[C@@H](Cc5ccc(c(Cl)c5)O3)NC(=O)[C@H](N)c3ccc(O)c(c3)Oc3cc(O)cc4c3)c3ccc(O)c(c3)-c3c(O[C@H]4O[C@H](CO)[C@@H](O)[C@H](O)[C@@H]4O)cc(O)cc3[C@@H](C(=O)O)NC2=O)O[C@H](CO)[C@@H](O)[C@@H]1O`: the Potency entry in test [1], in [2], in test [3], in test [4], in test [5] and in [7] was “inactive” throughout. Further, the Potency entry in test [10] and in [9] was “inactive” throughout. Further, in test [6], the call was inactive.
Consider `C=C[C@]1(C)C[C@@H](OC(=O)CSCCN(CC)CC)[C@]2(C)[C@H](C)CC[C@]3(CCC(=O)[C@H]32)[C@@H](C)[C@@H]1O`, for which the Potency entry in test [1], in test [2], in test [3], in test [4], in test [5] and in test [7] was “inactive” in each case. Moreover, the Potency entry in test [9] was “inactive”. Also, the result in [6] and in test [8] was inactive.
As to `COc1ccc2c(c1)N(C[C@H](C)CN(C)C)c1ccccc1S2`, the Potency result in test [1], in [2], in test [3], in [4], in test [5] and in [7] was “inactive” in each case. Moreover, the Potency entry in test [10] was “inactive”. Further, the compound was called inactive in [6].
In the case of `CC(O)[C@@H]1NC(=O)[C@H](CCCCN)NC(=O)[C@@H](Cc2c[nH]c3ccccc23)NC(=O)[C@H](Cc2ccccc2)NC(=O)[C@@H](NC(=O)[C@H](N)Cc2ccccc2)CSSC[C@@H](C(=O)N[C@H](CO)[C@@H](C)O)NC1=O` (some centres not stated), the Potency entry in test [1], in test [2], in test [3], in test [4], in test [5] and in test [7] was “inactive” throughout. Moreover, in test [9], the Potency entry was “inactive”. Moreover, the result in test [6] and in test [8] was inactive.
In the case of `CCOc1cc(-c2nccc3cc(OC)c(OC)cc23)cc(OCC)c1OCC`, the Potency result in test [1], in test [2], in [3], in [4], in test [5] and in test [7] was “inactive” throughout. In test [9], the Potency result is “inactive”. Also, the call in test [6] and in [8] was inactive.
Turning to `FC(F)(F)C(F)(F)C(F)(F)C(F)(F)C(F)(F)C(F)(F)F`, the Potency result in test [1], in [2], in test [3], in test [4], in [5] and in test [7] was “inactive” each time. Besides, the Potency entry in [9] was “inactive”. For the same compound, the outcome in [6] and in test [8] was inactive.
Take `COC(=O)C1=C(C#N)NC(C)=C(C(=O)OC(C)C)C1c1cccc([N+](=O)[O-])c1` (configuration not stated): the Potency entry in test [1], in test [2], in [3], in test [4], in [5] and in test [7] was “inactive” in each case. In addition, the result in test [6] and in test [8] was inactive. For the same compound, in [9], the Potency was 19 µM (active).
Consider `CCCCCCCCCCCCCCCCCCOP(=O)([O-])OC1CC[N+](C)(C)CC1`, for which the Potency entry in test [1], in test [2], in test [3], in test [4], in test [5] and in test [7] was “inactive” each time. The Potency entry in test [10] and in [9] was “inactive” each time. The compound was called inactive in test [6].
As for `CC(=O)OCC(=O)[C@@]12OC3(CCCC3)O[C@@H]1C[C@H]1[C@@H]3CCC4=CC(=O)C=C[C@]4(C)[C@@]3(F)[C@@H](O)C[C@@]12C`, the Potency result in [1], in test [2], in [3], in [4], in test [5] and in test [7] was “inactive” throughout. The compound was classed as inactive in test [6]. Further, the Potency in test [10] is 0.019 µM (active).
Consider `CC1(C)S[C@@H]2[C@H](NC(=O)C(C(=O)O)c3ccsc3)C(=O)N2[C@H]1C(=O)O` (some centres not stated), for which the Potency result in test [1], in test [2], in test [3], in [4], in test [5] and in test [7] was “inactive” throughout. The Potency entry in test [10] and in [9] was “inactive” in each case. The outcome in [6] was inactive.
For `Clc1cc(Cl)c(OCC#CI)cc1Cl`, the Potency entry in test [1], in [2], in test [3], in test [4] and in test [5] was “inactive” in each case. Also, the compound was classed as inactive in [6] and in [8]. In [10], the Potency is 26.8 µM [inconclusive] (active).
For the compound `Cc1c(N)nc(C(CC(N)=O)NCC(N)C(N)=O)nc1C(=O)NC(C(=O)NC(C)C(O)C(C)C(=O)NC(C(=O)NCCc1nc(-c2nc(C(=O)NCCCN[C@@H](C)c3ccccc3)cs2)cs1)C(C)O)C(O[C@@H]1O[C@@H](CO)[C@@H](O)[C@H](O)[C@@H]1O[C@H]1O[C@H](CO)[C@@H](O)[C@H](OC(N)=O)[C@@H]1O)c1cnc[nH]1` (some centres not stated), the Potency result in test [1], in test [2], in [3], in [4], in [5] and in [10] was “inactive” each time. The Potency entry in test [9] is “inactive”. Also, the compound was called inactive in [6] and in test [8].
On to `NC(=O)OC[C@@H]1[C@H](NC(=O)/C(=N\OCC(=O)O)c2csc(N)n2)C(=O)N1S(=O)(=O)O`, for which the Potency result in [1], in [2], in [3], in test [4], in test [5] and in [10] was “inactive” in each case. Further, the Potency result in test [9] is “inactive”. The compound was classed as inactive in [6] and in [8].
On to `CC(=O)N(CC(C)C(=O)O)c1c(I)cc(I)c(N)c1I` (configuration not stated), for which the Potency entry in [1], in test [2], in [3], in test [4], in test [5] and in [10] was “inactive” in each case. The Potency result in test [9] was “inactive”. Also, the compound was called inactive in test [6].
Regarding `Cc1ccc(S(=O)(=O)NC(=O)N[C@@H](C)Cc2ccccc2)cc1`, the Potency entry in test [1], in [2], in test [3], in test [4] and in test [5] was “inactive” in each case. The outcome in [6] and in test [8] was inactive.
For `C[C@H](N)C(=O)N[C@@H](C)P(=O)(O)O`, the Potency result in [1], in test [2], in test [3], in test [4] and in test [5] was “inactive” each time. The call in [6] and in test [8] was inactive.
On to `CC(C)C[C@H](NC(=O)[C@@H](Cc1c[nH]c2ccccc12)NC(=O)[C@H](Cc1ccc(O)cc1)NC(=O)[C@H](CO)NC(=O)[C@H](Cc1c[nH]c2ccccc12)NC(=O)[C@H](Cc1cnc[nH]1)NC(=O)[C@@H]1CCC(=O)N1)C(=O)N[C@@H](CCCN=C(N)N)C(=O)N1CCC[C@@H]1C(=O)NCC(N)=O`, for which the Potency entry in test [1], in test [2], in [3], in [4], in test [5] and in test [9] was “inactive” each time. Further, the result in test [6] and in test [8] was inactive.
Regarding `O=C(Nc1ccc(Br)cc1)c1cc(Br)c(Br)s1`, the Potency entry in test [1], in test [2], in test [3], in test [4] and in test [5] was “inactive” throughout. The outcome in [6] and in test [8] was inactive.
